Source: PubChem BioAssay (EPA / NIEHS)
Active and inactive are the calls of the source. How the source made its calls: active means hit-call score of the fitted dose curve at least 0.9, where 1 is the maximum; inactive means score below 0.9.

Tests used:
Details in all cases: mRNA level, 48 h; actives raise or lower the signal
[1] = read-out: growth arrest and DNA damage 45 (GADD45A), GADD45A (gene 1647); experiment: LTEA_HepaRG_GADD45A: Life Technologies and Expression Analysis (LTEA) Assay for growth arrest and DNA damage 45 (GADD45A) using HepaRG (AID 2283458)
Method in brief: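 Transcript induction or loss, quantified by TaqMan qRT-PCR against three housekeeping genes, is the read-out. HepaRG cells received chemicals for 48 h across eight half-log concentrations from 100 uM in 0.5% DMSO; gain and loss fitted relative to DMSO.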

[2] = read-out: Forkhead box O3 (FOXO3), FOXO3 (gene 2309); experiment: LTEA_HepaRG_FOXO3: Life Technologies and Expression Analysis (LTEA) Assay for Forkhead box O3 (FOXO3) using HepaRG (AID 2283459)
Method in brief: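 qRT-PCR readout of FOXO3 transcript, normalized to three housekeeping genes (ACTB, GAPDH, POLR2A); gain or loss fitted against 0.5% DMSO vehicle. HepaRG cells, 48 h chemical exposure, 8-point half-log series, top 100 uM.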

[3] = read-out: ABC Transporter (ABCB1), ABCB1 (gene 5243); experiment: LTEA_HepaRG_ABCB1: Life Technologies and Expression Analysis (LTEA) Assay for ABC Transporter (ABCB1) using HepaRG (AID 2283460)
Method in brief: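 HepaRG, 48 h exposure, 8-pt half-log series from 100 uM, 0.5% DMSO vehicle, duplicates. Readout: ABCB1 transcript by Fluidigm TaqMan qRT-PCR, housekeeping-normalized; bidirectional curve fit vs DMSO baseline.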

[4] = read-out: growth arrest and DNA damage 45 (GADD45B), GADD45B (gene 4616); experiment: LTEA_HepaRG_GADD45B: Life Technologies and Expression Analysis (LTEA) Assay for growth arrest and DNA damage 45 (GADD45B) using HepaRG (AID 2283461)
Method in brief: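 Transcript level quantified by Fluidigm TaqMan qRT-PCR with three housekeeping genes for normalization, analyzed for up- or down-regulation against 0.5% DMSO. HepaRG cultures dosed 48 h at eight half-log concentrations up to 100 uM, duplicates.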

[5] = read-out: ABC Transporter (ABCC3), ABCC3 (gene 8714); experiment: LTEA_HepaRG_ABCC3: Life Technologies and Expression Analysis (LTEA) Assay for ABC Transporter (ABCC3) using HepaRG (AID 2283462)
Method in brief: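 Transcript level by TaqMan qRT-PCR, normalised to three housekeeping genes, fitted in both directions relative to vehicle. Chemicals tested in duplicate at eight half-log concentrations up to 100 uM for 48 h on HepaRG cells (0.5% DMSO).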

[6] = read-out: ABC Transporter (ABCB11), ABCB11 (gene 8647); experiment: LTEA_HepaRG_ABCB11: Life Technologies and Expression Analysis (LTEA) Assay for ABC Transporter (ABCB11) using HepaRG (AID 2283463)
Method in brief: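 HepaRG, 48 h exposure, 8-pt half-log CRC top 100 uM, 0.5% DMSO vehicle, duplicates. Readout: TaqMan qRT-PCR of ABCB11 mRNA, housekeeping-normalized (ACTB/GAPDH/POLR2A). Bidirectional fit vs DMSO baseline.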

[7] = read-out: ABC Transporter (ABCC2), ABCC2 (gene 1244); experiment: LTEA_HepaRG_ABCC2: Life Technologies and Expression Analysis (LTEA) Assay for ABC Transporter (ABCC2) using HepaRG (AID 2283464)
Method in brief: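 Endpoint is ABCC2 transcript level from qRT-PCR, normalized to three housekeeping genes and fitted bidirectionally relative to DMSO. Human HepaRG cells received test chemical for 48 h at up to 100 uM (8 points, half-log steps, 0.5% DMSO), duplicate wells.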

[8] = read-out: Broad substrate specificity ATP-binding cassette transporter ABCG2 (Homo sapiens) (UniProt Q9UNQ0); experiment: LTEA_HepaRG_ABCG2: Life Technologies and Expression Analysis (LTEA) Assay for ABC Transporter (ABCG2) using HepaRG (AID 2283465)
Method in brief: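 HepaRG, 48 h exposure, 8-pt half-log series from 100 uM, 0.5% DMSO vehicle, duplicates. Readout: ABCG2 transcript by qRT-PCR (Fluidigm array), housekeeping-normalized; bidirectional curve fit relative to DMSO baseline.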

[9] = read-out: ATP-citrate lyase (ACLY), ACLY (gene 47); experiment: LTEA_HepaRG_ACLY: Life Technologies and Expression Analysis (LTEA) Assay for ATP-citrate lyase (ACLY) using HepaRG (AID 2283466)
Method in brief: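 qRT-PCR readout of ACLY transcript after 48 h chemical treatment of HepaRG cells; expression normalized to three housekeeping genes. Eight-point half-log series, highest 100 uM, 0.5% DMSO vehicle. Gain or loss fitted against DMSO baseline.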

[10] = read-out: Peroxisomal acyl-coenzyme A oxidase 1 (ACOX1) gene, ACOX1 (gene 51); experiment: LTEA_HepaRG_ACOX1: Life Technologies and Expression Analysis (LTEA) Assay for Peroxisomal acyl-coenzyme A oxidase 1 (ACOX1) gene using HepaRG (AID 2283467)
Method in brief: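 HepaRG, 48 h chemical exposure, 8-pt half-log series from 100 uM top, 0.5% DMSO vehicle, duplicates. Readout: ACOX1 mRNA by Fluidigm qRT-PCR, housekeeping-normalized; bidirectional fit vs DMSO baseline.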

Measured: AC50

Chain of Broad substrate specificity ATP-binding cassette transporter ABCG2 (Homo sapiens) (Q9UNQ0 whole entry, looked up): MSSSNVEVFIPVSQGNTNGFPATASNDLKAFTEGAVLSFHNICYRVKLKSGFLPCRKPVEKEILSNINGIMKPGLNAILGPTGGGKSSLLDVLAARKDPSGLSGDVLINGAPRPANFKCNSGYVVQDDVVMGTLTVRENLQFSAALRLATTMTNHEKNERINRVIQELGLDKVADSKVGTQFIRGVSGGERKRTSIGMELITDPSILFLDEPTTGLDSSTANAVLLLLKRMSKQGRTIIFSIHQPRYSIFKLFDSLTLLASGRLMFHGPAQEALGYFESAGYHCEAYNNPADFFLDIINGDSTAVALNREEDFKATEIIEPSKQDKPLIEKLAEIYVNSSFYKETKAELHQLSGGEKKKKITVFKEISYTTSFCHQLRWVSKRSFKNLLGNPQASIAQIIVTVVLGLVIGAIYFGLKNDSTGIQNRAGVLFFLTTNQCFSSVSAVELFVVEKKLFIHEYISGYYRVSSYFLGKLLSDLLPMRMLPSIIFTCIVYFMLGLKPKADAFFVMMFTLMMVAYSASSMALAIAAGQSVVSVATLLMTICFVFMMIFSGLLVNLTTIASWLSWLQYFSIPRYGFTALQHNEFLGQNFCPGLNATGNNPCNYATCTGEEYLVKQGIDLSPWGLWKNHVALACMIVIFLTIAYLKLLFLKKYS

O=[N+]([O-])c1ccc(O)cc1
inactive: all assays above

CCCCCCCCC(=O)O
inactive: all assays above

C[C@@H]1C[C@H]2[C@@H]3CCC4=CC(=O)C=C[C@]4(C)[C@@]3(F)[C@@H](O)C[C@]2(C)[C@@]1(O)C(=O)COP(=O)(O)O
inactive: all assays above

CC1=C(/C=C/C(C)=C/C=C/C(C)=C/C(=O)O)C(C)(C)CCC1
active: [3] 0.81 µM | [6] 29.4 µM | [8] 3.14 µM
inactive: all other assays above

CCCCCCCCCCCCN1CCCC1=O
inactive: all assays above

CCCCCCCC(=O)O
active: [3] 12.4 µM | [9] 12.4 µM | [10] 12.5 µM
inactive: all other assays above

OC1CCCCC1
inactive: all assays above

Nc1cccc2c(N)cccc12
active: [2] 22.4 µM | [6] 50 µM
inactive: all other assays above

Cc1cc(CCN2CCN(c3nsc4ccccc34)CC2)cc2c1NC(=O)CC2(C)C
active: [3] 79.8 µM | [6] 74.7 µM | [7] 85.1 µM | [8] 32 µM | [10] 75.2 µM
inactive: [1] | [2] | [4] | [5] | [9]

CC(C)(C)c1cc(C(C)(C)C)c(O)c(C(C)(C)C)c1
active: [7] 50 µM | [8] 20.9 µM
not listed: [5]
inactive: all other assays above

N#C[C@@H]1CC(F)(F)CN1C(=O)CNC1CC2CCC(C1)N2c1ncccn1 (some centres undefined)
inactive: all assays above

CN1CCN(c2ccccc2/C=C2\SCCN(c3ccc(Cl)c(Cl)c3)C2=O)CC1
active: [2] 69 µM | [4] 50 µM | [5] 11.5 µM | [6] 22.5 µM
inactive: all other assays above

C=C(C)C(=O)OCCC(F)(F)C(F)(F)C(F)(F)C(F)(F)C(F)(F)C(F)(F)F
inactive: all assays above

CCCCCCCCOC(=O)CCCCCCCCC(=O)OCCCCCCCC
inactive: all assays above

CCC(C)(C)C1CCC(O)CC1 (centres undefined)
inactive: all assays above

CCC(=C(c1ccc(O)cc1)c1ccc(OCCN(C)C)cc1)c1ccccc1
active: [5] 82.1 µM | [7] 86.1 µM
inactive: all other assays above

CCCCC(CC)COC(=O)CCCCC(=O)OCc1ccccc1 (centres undefined)
inactive: all assays above

O=C(OCCOCCOC(=O)c1ccccc1)c1ccccc1
inactive: all assays above

CC[C@H](C)[C@@H](C(=O)O)n1sc2ccccc2c1=O
inactive: all assays above

c1ccc2c(c1)ccc1ccccc12
active: [7] 9.92 µM | [8] 9.4 µM
inactive: all other assays above

CCCOc1sc(C(=O)N2CCC(c3cc(CN)ccc3F)CC2)c(C)c1Br
inactive: all assays above

NC(=O)N1C(=O)C(C(=O)c2cc(Cl)cs2)c2cc(F)c(Cl)cc21 (centres undefined)
active: [1] 36 µM | [2] 35 µM | [3] 19.4 µM | [4] 28.1 µM | [5] 12.8 µM | [6] 15.6 µM | [7] 27.7 µM | [8] 50 µM | [9] 21 µM | [10] 50 µM

O=C(O)c1ccccc1C(c1ccc(O)cc1)c1ccc(O)cc1
inactive: all assays above

CCc1nn(C2CCCCC2)c2cc(C3(C#N)CCC(C(=O)O)CC3)ccc12 (centres undefined)
active: [1] 77.6 µM | [3] 12.4 µM | [6] 82.8 µM | [8] 13 µM | [9] 25.5 µM
inactive: all other assays above

CCCCCCCCCCCCc1ccccc1S(=O)(=O)O
active: [2] 87.9 µM | [6] 85.7 µM | [7] 12.3 µM | [8] 50 µM | [10] 11.7 µM
inactive: [1] | [3] | [4] | [5] | [9]

CCN(CC)CCNc1ccc(CNC=O)c2sc3ccc(OC)cc3c(=O)c12
active: [2] 50 µM | [3] 60.8 µM | [4] 11.4 µM | [5] 86.6 µM | [6] 11.4 µM | [7] 77.5 µM | [8] 9.65 µM | [9] 83.2 µM | [10] 50 µM
inactive: [1]

CCCOC(=O)c1ccc(O)cc1
inactive: all assays above

CCCCOCCO
inactive: all assays above

OC1CCC(C2CCCCC2)CC1 (centres undefined)
inactive: all assays above

c1ccc2c(c1)Cc1ccccc1-2
inactive: all assays above

CC#C[C@]1(O)CC[C@H]2[C@@H]3CCC4=CC(=O)CCC4=C3[C@@H](c3ccc(N(C)C)cc3)C[C@@]21C
inactive: [5] | [10]
active: [1] 72.6 µM | [2] 91.2 µM | [3] 26.9 µM | [4] 12 µM | [6] 24.7 µM | [7] 2.42 µM | [8] 29.8 µM | [9] 79.1 µM
